The values that follow come from PubChem BioAssay.

Active and inactive are the calls of the source.

Test [1] in a line: E. coli DRC41 culture turbidity changes, primary screen, E. coli filamentation inducer project, strain DRC41, OD650, 48 h (AID 1152).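 Note: E. coli MC1000 strain DRC41 lacking acrAB efflux pump and sulA.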 To be noted: E. coli DRC41 (acrAB sulA), higher = more signal, called active from +8 up or from −8 down.
Test [2] in a line: small-molecule binders of probe aLefty1, primary screen, biochemical, small-molecule microarray, 635/667 nm fluorescence (AID 1153).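 Note: score merges spot fluorescence with signal-to-noise ratio from the scanned slide images.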 To be noted: higher = more signal.
A short description of test [3]: PSAC antagonists in infected red cells, primary screen, cell-based, P. falciparum Indochina, OD700, 1 h (AID 1154). To be noted: P. falciparum Indochina infected RBC osmotic lysis, higher = more signal, called active from +8 up or from −8 down.
Test [4] is described as follows: PSAC antagonists in infected red cells, primary screen, cell-based, P. falciparum Indochina, OD700, 2 h (AID 1155).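 Note: lysis reports solute entry through the parasite surface anion channel PSAC; channel blockers reduce lysis of infected cells.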 To be noted: P. falciparum Indochina infected erythrocytes, osmotic lysis OD700; higher = more signal, called active from +8 up or from −8 down.
A short description of test [5]: osmotic lysis modulators in infected erythrocytes, primary screen, PSAC antagonist project, cell-based, P. falciparum Indochina, OD700, 3 h (AID 1156). To be noted: higher = more signal, called active from +8 up or from −8 down.
Test [6] in a line: PSAC antagonists in infected red cells, primary screen, cell-based, P. falciparum Indochina, OD700, 18 h (AID 1157). To be noted: P. falciparum Indochina infected erythrocytes, osmotic lysis OD700, 18 h; higher = more signal, called active from +8 up or from −8 down.
The nature of test [7]: modulators of S6 phosphorylation in cells, primary screen, cell-based, A549, cytoblot, luminescence, serum-stimulated (AID 1158).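 Note: serum-stimulated A549 lung adenocarcinoma cells; signal is phosphorylated S6 detected by cytoblot immunostaining with HRP secondary.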 To be noted: A549 phospho-S6 cytoblot, 5 h, higher = more signal.
For test [8], the target named is NADPH oxidase 2 (Homo sapiens) (UniProt P04839). The experiment in a line: NOX2-dependent H2O2 signal modulators, primary screen, NOX inhibitor project, cell-based, HEK293-NOX2, PMA-stimulated, Amplex Red fluorescence (AID 1159). Note: test concentration not given here. To be noted: 45 min, higher = more signal, called active from +8 up or from −8 down.
Chain of NADPH oxidase 2 (Homo sapiens) (P04839 whole entry, looked up): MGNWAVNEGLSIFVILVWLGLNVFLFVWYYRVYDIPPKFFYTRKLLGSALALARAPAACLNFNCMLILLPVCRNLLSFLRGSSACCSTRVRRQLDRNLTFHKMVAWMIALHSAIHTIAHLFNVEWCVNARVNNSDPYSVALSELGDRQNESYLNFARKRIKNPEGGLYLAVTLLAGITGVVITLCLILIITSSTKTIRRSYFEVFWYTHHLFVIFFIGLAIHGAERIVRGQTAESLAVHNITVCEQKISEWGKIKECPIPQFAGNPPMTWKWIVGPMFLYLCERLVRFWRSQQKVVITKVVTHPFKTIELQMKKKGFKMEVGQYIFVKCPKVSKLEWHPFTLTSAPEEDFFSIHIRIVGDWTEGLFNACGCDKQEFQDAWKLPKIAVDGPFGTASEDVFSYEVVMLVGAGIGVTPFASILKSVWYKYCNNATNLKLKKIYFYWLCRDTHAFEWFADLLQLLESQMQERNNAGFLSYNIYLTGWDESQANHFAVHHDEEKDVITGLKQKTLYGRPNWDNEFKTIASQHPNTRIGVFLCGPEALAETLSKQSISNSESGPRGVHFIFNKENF
Test [9] addresses NADPH oxidase 4 (Homo sapiens) (UniProt Q9NPH5). As to the kind of experiment: NOX4-dependent H2O2 signal modulators, primary screen, NOX inhibitor project, cell-based, HEK293-NOX4, tetracycline-induced, Amplex Red fluorescence (AID 1160). To be noted: 45 min, higher = more signal, called active from +8 up or from −8 down.
The target in test [10] is NADPH oxidase 5 (Homo sapiens) (UniProt Q96PH1). The experiment in a line: NOX5-dependent H2O2 signal modulators, primary screen, NOX inhibitor project, cell-based, HEK293-NOX5, Amplex Red fluorescence (AID 1161). To be noted: HEK293-NOX5, ionomycin, 45 min, higher = more signal.
Chain of NADPH oxidase 5 (Homo sapiens) (Q96PH1 whole entry, looked up): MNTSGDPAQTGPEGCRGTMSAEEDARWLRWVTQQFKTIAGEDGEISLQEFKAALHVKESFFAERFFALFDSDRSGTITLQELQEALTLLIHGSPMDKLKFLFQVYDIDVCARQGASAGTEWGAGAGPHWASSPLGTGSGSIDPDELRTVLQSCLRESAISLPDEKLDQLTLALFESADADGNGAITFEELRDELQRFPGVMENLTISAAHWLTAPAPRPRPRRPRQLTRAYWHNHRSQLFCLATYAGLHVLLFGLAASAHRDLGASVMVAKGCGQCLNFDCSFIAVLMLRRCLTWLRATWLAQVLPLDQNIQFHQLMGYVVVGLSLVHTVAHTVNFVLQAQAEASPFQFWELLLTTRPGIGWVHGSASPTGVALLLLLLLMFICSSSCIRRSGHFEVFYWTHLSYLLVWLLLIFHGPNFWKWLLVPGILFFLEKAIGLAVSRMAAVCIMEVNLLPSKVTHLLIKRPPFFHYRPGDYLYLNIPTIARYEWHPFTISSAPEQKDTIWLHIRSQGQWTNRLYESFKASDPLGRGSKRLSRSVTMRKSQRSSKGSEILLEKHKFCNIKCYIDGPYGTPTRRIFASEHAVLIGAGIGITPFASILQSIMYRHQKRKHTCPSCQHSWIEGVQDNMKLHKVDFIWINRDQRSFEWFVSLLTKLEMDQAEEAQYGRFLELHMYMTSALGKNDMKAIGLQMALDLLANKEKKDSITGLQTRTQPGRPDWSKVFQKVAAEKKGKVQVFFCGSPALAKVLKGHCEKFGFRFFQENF
Test [11] can be described thus: A549 cell viability effects, profiling panel, calcein-AM fluorescence, 48 h, basal (AID 1162). Note: test concentration not given here. To be noted: higher = more signal.
Test [12] is described as follows: adipocyte viability effects, profiling panel, cell-based, 3T3-L1 adipocytes, calcein-AM fluorescence, 48 h, basal (AID 1163). Note: test concentration not given here. To be noted: 3T3-L1 adipocytes viability, higher = more signal.
Test [13] in a line: HepG2 cell viability effects, profiling panel, calcein-AM fluorescence, 48 h, basal (AID 1164). Note: test concentration not given here. To be noted: higher = more signal.
Test [14] in a line: MM1S cell viability effects, profiling panel, calcein-AM fluorescence, 48 h, basal (AID 1165).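 Note: viability of MM1S multiple myeloma cells under basal unstimulated conditions; test concentration not given here.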 To be noted: higher = more signal.
Test [15] can be described thus: basal RPMI8226 viability, no added stimulus, profiling panel, cell-based, calcein-AM fluorescence, 48 h, PK04 Diversity Set (AID 1166).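 Note: cells grown under basal conditions without added stimulus; test concentration not given here.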 To be noted: RPMI8226 myeloma viability, higher = more signal.
The nature of test [16]: basal HepG2 mitochondrial membrane potential changes, profiling panel, cell-based, JC-1 fluorescence, 24 h, 100 nL compound (AID 1167). Note: test concentration not given here. To be noted: higher = more signal.
Test [17] is described as follows: basal 3T3-L1 adipocyte mitochondrial potential changes, profiling panel, cell-based, JC-1 fluorescence, 3T3-L1 adipocytes, 24 h, 100 nL compound (AID 1168). Note: test concentration not given here. To be noted: JC-1 mitochondrial fluorescence, higher = more signal, called active from +8 up or from −8 down.
Test [18] in a line: basal RPMI8226 mitochondrial membrane potential changes, profiling panel, cell-based, JC-1 fluorescence, 24 h, 100 nL compound (AID 1169). Note: test concentration not given here. To be noted: RPMI8226 myeloma, JC-1 mitochondrial potential fluorescence, higher = more signal.
Test [19] in a line: basal MM1S mitochondrial membrane potential changes, profiling panel, cell-based, JC-1 fluorescence, 24 h, 100 nL compound (AID 1170). Note: test concentration not given here. To be noted: higher = more signal.
Test [20] in a line: A549 lung cancer cell viability effects, profiling panel, resazurin fluorescence, 24 h, PK04 Diversity Set (AID 1171). Note: test concentration not given here. To be noted: higher = more signal, called active from +8 up or from −8 down. For orientation: Alamar Blue is a resazurin reagent that responds to reducing activity.

Chain of NADPH oxidase 4 (Homo sapiens) (Q9NPH5 whole entry, looked up): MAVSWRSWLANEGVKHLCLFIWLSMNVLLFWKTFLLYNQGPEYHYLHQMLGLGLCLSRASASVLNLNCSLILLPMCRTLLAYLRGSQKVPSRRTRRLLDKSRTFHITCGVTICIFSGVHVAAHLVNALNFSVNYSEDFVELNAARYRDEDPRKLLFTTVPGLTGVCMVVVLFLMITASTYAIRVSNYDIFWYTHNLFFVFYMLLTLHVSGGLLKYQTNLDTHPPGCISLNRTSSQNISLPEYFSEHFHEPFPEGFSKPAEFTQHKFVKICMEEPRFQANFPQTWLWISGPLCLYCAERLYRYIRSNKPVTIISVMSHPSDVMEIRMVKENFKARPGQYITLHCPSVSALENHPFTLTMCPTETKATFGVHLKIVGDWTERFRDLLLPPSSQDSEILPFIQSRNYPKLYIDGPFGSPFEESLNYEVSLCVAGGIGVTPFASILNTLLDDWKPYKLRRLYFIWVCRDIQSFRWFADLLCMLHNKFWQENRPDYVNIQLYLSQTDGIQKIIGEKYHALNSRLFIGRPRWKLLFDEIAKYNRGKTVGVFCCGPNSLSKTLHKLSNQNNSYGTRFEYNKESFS

Regarding `O=C1O[C@@H](c2ccccc2)[C@@H](c2ccccc2)N2[C@@H](c3ccc(O)cc3)[C@]3(C(=O)Nc4ccc(C#CC5(O)CCCCCC5)cc43)[C@@H](C(=O)N3CCN(c4ncccn4)CC3)[C@H]12`, the z-score is 1.36 (inactive) in test [1]; 0.0075 (inactive) in [3]; -0.443 (inactive) in test [4]; -5.11 (inactive) in test [5]; -0.195 (inactive) in test [6]; -0.181 in [7]. The z-score in test [8] was 1.07 (inactive); in [9] it was 0.74 (inactive); in test [10], 0.443; in [11], -0.415; in test [12], 0.292; in test [13], -0.458. Also, the z-score in test [14] is -0.0835; in test [15], -0.813; in test [16] it was -0.512; in test [17], -0.68 (inactive); in [18], -1.05; in [19], -0.203. Further, the z-score in test [20] was 0.533 (inactive). The compound also came in with a composite z-score in test [2] of 0.214.
Regarding `COC(=O)[C@@]1(Cc2ccc(OC)cc2)[C@H]2c3cc(C(=O)N4CCCC4)n(CCc4ccc(O)c(OC)c4)c3C[C@H]2CN1C(=O)c1ccccc1`, the z-score in [1] is -1.82 (inactive); in test [3] it was 2.81 (inactive); in test [4] it was 0.626 (inactive); in test [5], 0.394 (inactive); in test [6] it was 0.594 (inactive); in [7], 0.389. Further, the z-score in test [8] is -0.124 (inactive); in [9], -1.39 (inactive); in test [10], -2.06; in [11], -1.47; in test [12], 0.0048; in test [13], -0.0475. The z-score in test [14] is -1.03; in test [15] it was -0.254; in test [16] it was -0.851; in test [17], -0.867 (inactive); in test [18] it was -0.167; in test [19], -0.563. Besides, the z-score in test [20] is 1.05 (inactive). Also, the composite z-score in test [2] stood at 0.128.
Turning to `O=C(O)[C@@]1(Cc2ccccc2)COC(c2ccc(OCCCO)cc2)=N1`, the z-score is 0.532 (inactive) in [1]; 1.36 (inactive) in [3]; -0.166 (inactive) in test [4]; 0.619 (inactive) in test [5]; 0.295 (inactive) in test [6]; -0.521 in test [7]. Besides, the z-score in test [8] is -0.0643 (inactive); in test [9] it was 0.432 (inactive); in test [10], 0.237; in [11] it was -0.297; in test [12] it was 0.139; in test [13], 0.0851. The z-score in [14] was -0.108; in test [15] it was 0.21; in test [16], -0.519; in test [17], -0.0997 (inactive); in test [18] it was 0.478; in [19], 0.0336. For the same compound, the z-score in [20] was 0.542 (inactive). Moreover, the composite z-score in test [2] is -0.0573.
As to `C=CCN1C(=O)[C@@]2(O[C@@H](CCO)[C@H]([Si](C)(C)c3ccc(OC)cc3)[C@H]2C)c2cc(NC(=O)[C@H](C)O)ccc21`, the z-score is 0.301 (inactive) in test [1]; 23 (active) in test [3]; 6.92 (inactive) in [4]; 0.903 (inactive) in test [5]; 1.62 (inactive) in [6]; 0.29 in [7]. For the same compound, the z-score is -0.54 (inactive) in test [8]; 0.552 (inactive) in test [9]; -0.335 in test [10]; 0.174 in test [11]; 0.178 in [12]; -2.92 in test [13]. Further, the z-score in test [14] is -2.69; in test [15] it was -4.41; in test [16], 1.89; in test [17], 0.18 (inactive); in test [18] it was -0.872; in [19], -1.09. The z-score in [20] is -2.25 (inactive). In test [2], this compound showed a composite z-score of -0.0879.
Consider `[N-]=[N+]=NCc1ccccc1[C@H]1OC(c2ccc(OCCCO)cc2)=N[C@@]1(Cc1ccccc1N=[N+]=[N-])C(=O)N1CCCCC1`, for which the z-score was 0.369 (inactive) in test [1]; 27.7 (active) in test [3]; 21.4 (active) in test [4]; 2.7 (inactive) in test [5]; 4.56 (inactive) in test [6]; -0.0152 in test [7]. In addition, the z-score in test [8] is -2.52 (inactive); in test [9] it was 0.328 (inactive); in [10], -0.575; in test [11], -0.457; in test [12] it was -0.5; in [13], -0.536. Further, the z-score in test [14] is -2.14; in test [15], -2.79; in test [16], 1.06; in test [17], 0.0871 (inactive); in test [18] it was -0.978; in [19], -1.76. Besides, the z-score in test [20] is -0.409 (inactive). This compound also displayed a composite z-score in [2] of 0.72.
